In PubChem BioAssay (EPA / NIEHS):
Inconclusive results are not listed. The source made the active and inactive calls. Rule for the calls, unless noted: active = hit-call score of the fitted dose curve at least 0.9, where 1 is the maximum; inconclusive = response in the unintended direction; inactive = score below 0.9.

Biological target: Estrogen receptor (Homo sapiens) (UniProt P03372)
Assay: CCTE_Deisenroth_AIME_384WELL_LUC_Inactive: CCTE's 384-well Estrogen Receptor Transactivation Assay without AIME metabolic competence (ERTA luciferase; metabolism negative), Deisenroth Lab (AID 2284038);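 note: VM7Luc4E2 breast cells given medium preincubated 2 h with S9-free microspheres; hits raise estrogen receptor luciferase signal so potencies reflect agonists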
Procedure: CCTE_Deisenroth_AIME_384WELL (AIME metabolism assay) is a cell-based, single-readout assay that uses VM7Luc4E2, a human mammary gland/breast cell line, with measurements taken at 24 hour after chemical dosing in a 384-well plate.CCTE_Deisenroth_AIME_384WELL_LUC_Inactive is one of four assay components measured or calculated from the CCTE_Deisenroth_AIME_384WELL assay. It is designed to make measurements of luciferase induction, a form of inducible reporter, as detected with bioluminescence signals by luciferase-coupled ATP quantitation technology.CCTE_Deisenroth_AIME_384WELL_LUC_Inactive is a component of the CCTE_Deisenroth_AIME_384WELL assay that measures the effect of retroftting the VM7Luc ERTA assay with the Alginate Immobolization of Metabolic Enzymes (AIME) metabolism method. AIME is optimized to impart phase I hepatic metabolism using phenobarbital/beta-naphthoflavone induced hepatic S9 from male Sprague Dawley rats. Parent chemicals are incubated for 2 hours in the AIME assay prior to transfer to the VM7Luc ERTA assay plate. […] This endpoint evaluates reporter induction in metabolism negative mode. Using a type of inducible reporter in VM7Luc cells, gain-of-signal activity can be used to understand changes in the reporter gene as they relate to xenobiotic metabolism and the gene ESR1. This assay endpoint, CCTE_Deisenroth_AIME_384WELL_LUC_Inactive, was analyzed in the positive analysis fitting direction relative to 17beta-estradiol as the positive control in the ERTA assay. To generalize the intended target to other relatable targets, this assay endpoint is annotated to the nuclear receptor intended target family, where the subfamily is steroidal.
The AIME procedure consists of a preparative "pre-stamping" step using a barium chloride/poly-L-lysine (PLL) solution followed by "stamping" the lid in alginate-hepatic S9 (metabolism positive) or alginate-water (metabolism negative) to form microspheres. Once stamping is completed, the AIME lids are placed in duplicate microplates (metabolism positive or negative) containing chemical solutions and incubated for two hours to facilitate metabolic reactions. The conditioned medium, containing parent chemical or metabolites, is then transferred to the cell-based VM7Luc Estrogen Receptor Transactivation Assay (ERTA) for 24 hours. A typical experimental design tests a 10-point concentration series (0.002 - 200 uM) for 8 compounds (96-well format)1 or 32 compounds (384-well format)2 in single technical replicate. AIME assay controls include trans-stilbene (bioactivated control) and ethylparaben (bioinactivated control). ERTA assay plate controls include 17-beta estradiol (positive control) and DMSO (solvent control). Experiments typically comprise a minimum of four experimental replicates (n=4).

Chain of Estrogen receptor (Homo sapiens) (P03372 whole entry, looked up): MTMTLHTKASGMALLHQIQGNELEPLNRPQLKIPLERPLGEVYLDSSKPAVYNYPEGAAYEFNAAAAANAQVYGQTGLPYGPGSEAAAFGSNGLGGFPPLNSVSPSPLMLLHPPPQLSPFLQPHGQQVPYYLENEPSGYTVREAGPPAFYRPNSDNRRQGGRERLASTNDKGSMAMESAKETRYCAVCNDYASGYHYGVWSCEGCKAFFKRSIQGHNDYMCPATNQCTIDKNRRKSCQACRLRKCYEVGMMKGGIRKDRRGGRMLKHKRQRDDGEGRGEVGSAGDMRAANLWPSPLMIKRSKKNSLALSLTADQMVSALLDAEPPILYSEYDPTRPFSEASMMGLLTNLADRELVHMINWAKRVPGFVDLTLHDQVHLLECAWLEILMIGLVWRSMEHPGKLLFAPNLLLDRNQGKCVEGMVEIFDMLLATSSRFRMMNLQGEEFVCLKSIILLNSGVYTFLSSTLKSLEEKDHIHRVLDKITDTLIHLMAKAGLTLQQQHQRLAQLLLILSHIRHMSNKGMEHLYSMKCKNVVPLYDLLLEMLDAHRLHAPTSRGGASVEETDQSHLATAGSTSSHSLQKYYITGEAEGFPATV

| SMILES | AC50 | outcome |
| --- | --- | --- |
| OCCOCCOCCOCCO | 1.71 nM (active) |  |
| NCCCN1CCOCC1 |  | inactive |
| CC(=O)OCCOC(C)=O |  | inactive |
| CCCCCCCCCCCCCC(=O)O |  | inactive |
| CCCCCCCCCC=O |  | inactive |
| CN(C)CCCN |  | inactive |

System: not listed separately
Assay: CCTE_Deisenroth_AIME_384WELL_CTox_Inactive: Cytotoxicity Assessment (CTOX) in CCTE's 384-well Estrogen Receptor Transactivation Assay without AIME metabolic competence (metabolism negative), Deisenroth Lab (AID 2284039);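 note: cell viability via live-cell protease substrate cleaved to fluorescent probe; cells exposed 24 h to medium preincubated 2 h with alginate-water beads without S9; loss of fluorescence signal means loss of viability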
How it was run: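 Fluorescence from a live-cell protease substrate, read after 24 h in VM7Luc4E2 cells, indicated viability. Test medium came from a 2 h AIME step without hepatic S9 (alginate-water microspheres); concentrations spanned 0.002 - 200 uM, single technical replicate per run.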

| SMILES | outcome | AC50 |
| --- | --- | --- |
| OCCOCCOCCOCCO | inactive |  |
| CC(C)=CCCC(C)CC=O (stereo unspecified) | inactive |  |
| NCCCN1CCOCC1 | inactive |  |
| CCCCC(CC)COC(=O)/C=C\C(=O)OCC(CC)CCCC (stereo unspecified) | inactive |  |
| O=C1C(c2[nH]c3ccc(S(=O)(=O)O)cc3c2O)=Nc2ccc(S(=O)(=O)O)cc21 | inactive |  |
| O=C[C@@H](O)[C@H](O)[C@H](O)CO | inactive |  |
| NCCCCCCN | inactive |  |
| CC1(C)C(=O)N(Br)C(=O)N1Cl | inactive |  |
| CC(=O)OCCOC(C)=O | inactive |  |
| CCC(=O)/C=C/C1C(C)=CCCC1(C)C (stereo unspecified) | inactive |  |
| CC1(C)[C@@H]2CC[C@@]1(C)[C@H](O)C2 | inactive |  |
| NC(=O)NC1NC(=O)NC1=O (stereo unspecified) | inactive |  |
| CCCCCCCCCCCCCC(=O)O | inactive |  |
| O=C(O)c1ccc([N+](=O)[O-])cc1 | inactive |  |
| CCCC1CCC(=O)O1 (stereo unspecified) | inactive |  |
| O=C(O)c1ccc(C(=O)O)cc1 | inactive |  |
| CCCCCCCCCCCCCOS(=O)(=O)O |  | 96300 nM (active) |
| CN(C)CCCN | inactive |  |

System: not listed separately
Assay: CCTE_Shafer_MEA_dev_active_electrodes_number: CCTE's Neural Network Formation Assay for Number of Active Electrodes, Shafer Lab (AID 2284040);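 for AC50: potency for loss of active electrodes versus DMSO so lower counts are hits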
How it was run: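 Primary rat cortical neurons on 16-electrode MEA wells, exposed from day 0 through day 12 with compound renewed at DIV 5 and 9 feeds. Active electrodes (mean firing ≥5 spikes/min) counted at DIV 5, 7, 9, 12; trapezoidal AUC across days, loss-of-signal versus DMSO.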

| SMILES | AC50 | outcome |
| --- | --- | --- |
| c1ccc2c(c1)c1cccc3ccc4cccc2c4c31 | 3190 nM (active) |  |
| CN(C)C(=N)N=C(N)N |  | inactive |
| N#Cc1ccc(CC(=NNC(=O)Nc2ccc(OC(F)(F)F)cc2)c2cccc(C(F)(F)F)c2)cc1 | 692 nM (active) |  |

Biological target: Estrogen receptor (Homo sapiens) (UniProt P03372)
Assay: CCTE_Deisenroth_AIME_384WELL_LUC_Shift: CCTE's 384-well Estrogen Receptor Transactivation Assay with AIME metabolic competence data shift (ERTA luciferase; difference in metabolism positive and negative), Deisenroth Lab (AID 2284041; active = hit-call score of the fitted dose curve at least 0.9, where 1 is the maximum; inactive = score below 0.9;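 note: shift is response with S9 minus without S9 so positive means metabolism raised ER signal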)
How it was run: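 Here, parent compounds undergo 2 h phase I metabolism by PB/BNF-induced rat S9 before 24 h transactivation in VM7Luc4E2 cells; the curve models S9-positive minus S9-negative response over a 10-point series.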

| SMILES | outcome |
| --- | --- |
| OCCOCCOCCOCCO | inactive |
| NCCCN1CCOCC1 | inactive |
| CC(=O)OCCOC(C)=O | inactive |
| CCCCCCCCCCCCCC(=O)O | inactive |
| CCCCCCCCCC=O | inactive |
| CN(C)CCCN | inactive |

System: not listed separately
Assay: CCTE_Shafer_MEA_dev_burst_rate: CCTE's Neural Network Formation Assay for Burst Rate, Shafer Lab (AID 2284042; active = hit-call score of the fitted dose curve at least 0.9, where 1 is the maximum; inactive = score below 0.9;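 for AC50: potency for loss of burst rate below DMSO control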)
How it was run: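 Developmental network assay measuring how 12-day exposure of rat cortical neuron cultures alters bursting on extracellular MEA recordings. Values are AUC of well-mean burst rate across four recording days, relative to DMSO vehicle.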

| SMILES | outcome | AC50 |
| --- | --- | --- |
| c1ccc2c(c1)c1cccc3ccc4cccc2c4c31 | inactive |  |
| CN(C)C(=N)N=C(N)N | inactive |  |
| N#Cc1ccc(CC(=NNC(=O)Nc2ccc(OC(F)(F)F)cc2)c2cccc(C(F)(F)F)c2)cc1 |  | 240 nM (active) |

System: not listed separately
Assay: CCTE_Shafer_MEA_dev_bursting_electrodes_number: CCTE's Neural Network Formation Assay for Number of Bursting Electrodes, Shafer Lab (AID 2284043)
How it was run: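 Primary rat cortical neurons were cultured on PEI-coated 48-well MEA plates (16 electrodes/well) and exposed from plating through day 12, with compound renewed at feeds on DIV 5 and 9. Electrodes bursting ≥1 per 2 min were counted on DIV 5, 7, 9, 12; trapezoidal AUC taken.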

| SMILES | AC50 | outcome |
| --- | --- | --- |
| c1ccc2c(c1)c1cccc3ccc4cccc2c4c31 | 3330 nM (active) |  |
| CN(C)C(=N)N=C(N)N |  | inactive |
| N#Cc1ccc(CC(=NNC(=O)Nc2ccc(OC(F)(F)F)cc2)c2cccc(C(F)(F)F)c2)cc1 | 297 nM (active) |  |

System: not listed separately
Assay: CCTE_Shafer_MEA_dev_per_burst_interspike_interval: CCTE's Neural Network Formation Assay for Burst Interspike Interval, Shafer Lab (AID 2284044; active = hit-call score of the fitted dose curve at least 0.9, where 1 is the maximum; inactive = score below 0.9;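 note: mean spike spacing inside bursts as AUC over recordings on days 5 7 9 12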;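 for AC50: potency for a decrease of within-burst interspike interval below DMSO level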)
How it was run: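 Spontaneous activity of maturing rat cortical networks is recorded on DIV 5, 7, 9 and 12 under chronic compound exposure beginning at plating. Endpoint: burst interspike interval well-mean, collapsed into trapezoidal AUC and fitted in the negative direction relative to DMSO.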

| SMILES | outcome | AC50 |
| --- | --- | --- |
| c1ccc2c(c1)c1cccc3ccc4cccc2c4c31 | inactive |  |
| CN(C)C(=N)N=C(N)N | inactive |  |
| N#Cc1ccc(CC(=NNC(=O)Nc2ccc(OC(F)(F)F)cc2)c2cccc(C(F)(F)F)c2)cc1 |  | 301 nM (active) |

System: not listed separately
Assay: CCTE_Shafer_MEA_dev_burst_duration_mean: CCTE's Neural Network Formation Assay for Mean Burst Duration, Shafer Lab (AID 2284045; active = hit-call score of the fitted dose curve at least 0.9, where 1 is the maximum; inactive = score below 0.9;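 for AC50: curve fitted for loss meaning shorter burst duration than DMSO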)
Procedure: CCTE_Shafer_MEA_dev assay is conducted using Axion Biosystems 48 well microelectrode array (MEA) plates and Maestro recording system. Each well of the MEA plate contains a grid of 16 microelectrodes embedded in the culture surface. Electrically active cells, such as neurons, can be cultured over the electrodes, and electrical activity in these cells can be recorded extracellularly. The spontaneous firing of neurons is captured from each electrode on a microsecond timescale providing both temporally and spatially precise data. […] The CCTE_Shafer_MEA_dev assay uses primary cultures of rat cortical neurons. Recordings are made on days post-plating 5, 7, 9 and 12. As these cultures mature over time, neural networks develop functional activity and form cohesive networks in which electrical activity can be highly coordinated. CCTE_Shafer_MEA_dev_burst_duration_mean is 1 of 19 assay components of the CCTE_Shafer_MEA_dev assay. It measures the average time interval from the first spike (action potential firing) to the last spike in a singe-electrode burst (temporally-clustered group of spikes) during a recording in a microelectrode array (MEA) using Axion Biosystems Maestro 768 channel amplifier with the AxIS adaptive spike detector. The mean burst duration is averaged across the actively bursting electrodes to report a well-mean value. To collapse across multiple recordings made on days post-plating 5, 7, 9 and 12, the trapezoidal area-under-the-curve of the component is calculated.Data from the assay component CCTE_Shafer_MEA_dev_burst_duration_mean was analyzed into 1 assay endpoint. This assay endpoint, CCTE_Shafer_MEA_dev_burst_duration_mean, was analyzed in the negative analysis fitting direction relative to DMSO as the negative control and baseline of activity. Using a type of functional reporter, gain or loss-of-signal activity can be used to understand electrical activity.
On the day prior to culture, each well was coated thoroughly with 150 uL of 0.05% polyethyleneimine (PEI, Sigma Cat P3143) in 50 mM HEPES (Sigma Cat H7523) at a pH of 8. […]

| SMILES | outcome | AC50 |
| --- | --- | --- |
| c1ccc2c(c1)c1cccc3ccc4cccc2c4c31 | inactive |  |
| CN(C)C(=N)N=C(N)N | inactive |  |
| N#Cc1ccc(CC(=NNC(=O)Nc2ccc(OC(F)(F)F)cc2)c2cccc(C(F)(F)F)c2)cc1 |  | 358 nM (active) |

System: not listed separately
Assay: CCTE_Shafer_MEA_dev_interburst_interval_mean: CCTE's Neural Network Formation Assay for Mean Interburst Interval, Shafer Lab (AID 2284046; active = hit-call score of the fitted dose curve at least 0.9, where 1 is the maximum; inactive = score below 0.9;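 note: well-mean interburst interval of bursting electrodes as AUC over four recording days; curve fitted for decrease in interburst interval relative to DMSO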)
How it was run: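 Network formation assay in primary rat cortical cultures, exposed from DIV 0 to 12. Mean interburst interval per well, integrated as AUC over four recordings.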

| SMILES | outcome | AC50 |
| --- | --- | --- |
| c1ccc2c(c1)c1cccc3ccc4cccc2c4c31 | inactive |  |
| CN(C)C(=N)N=C(N)N | inactive |  |
| N#Cc1ccc(CC(=NNC(=O)Nc2ccc(OC(F)(F)F)cc2)c2cccc(C(F)(F)F)c2)cc1 |  | 63.2 nM (active) |

System: not listed separately
Assay: CCTE_Shafer_MEA_dev_inter_network_spike_interval_mean: CCTE's Neural Network Formation Assay for Mean Inter-network Spike Interval, Shafer Lab (AID 2284047; active = hit-call score of the fitted dose curve at least 0.9, where 1 is the maximum; inactive = score below 0.9;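 for AC50: potency for a decrease in mean inter-network spike interval below DMSO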)
How it was run: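 Compound was given at plating to primary rat cortical neurons and renewed with full medium changes on DIV 5 and 9. Extracellular activity was recorded on days 5, 7, 9, 12; AUC values were fitted for loss relative to DMSO control.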

| SMILES | AC50 | outcome |
| --- | --- | --- |
| c1ccc2c(c1)c1cccc3ccc4cccc2c4c31 | 18600 nM (active) |  |
| CN(C)C(=N)N=C(N)N |  | inactive |
| N#Cc1ccc(CC(=NNC(=O)Nc2ccc(OC(F)(F)F)cc2)c2cccc(C(F)(F)F)c2)cc1 | 634 nM (active) |  |
